We go through 40 compounds from PubChem BioAssay (Tox21).

The source made the active and inactive calls. A call without a number means that no potency is given here. Calls come from the whole dose curve; as a rule, active = well fitted activation curve with a large enough effect in the repeat runs; inconclusive = weak or mixed curves; inactive = flat fitted curve, though single readings scatter.

KiSS-1 receptor (Homo sapiens), sequence (Q969F8 whole entry, looked up): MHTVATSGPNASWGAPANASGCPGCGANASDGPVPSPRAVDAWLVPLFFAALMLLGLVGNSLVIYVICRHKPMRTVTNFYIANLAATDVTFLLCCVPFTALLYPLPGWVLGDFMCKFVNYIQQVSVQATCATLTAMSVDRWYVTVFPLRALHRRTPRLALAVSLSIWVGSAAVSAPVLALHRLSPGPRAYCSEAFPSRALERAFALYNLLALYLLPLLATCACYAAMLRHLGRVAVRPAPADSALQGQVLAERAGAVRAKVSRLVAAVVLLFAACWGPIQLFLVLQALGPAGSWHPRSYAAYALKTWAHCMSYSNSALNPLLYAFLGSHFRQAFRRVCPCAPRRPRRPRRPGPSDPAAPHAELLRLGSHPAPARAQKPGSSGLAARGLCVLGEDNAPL

The target of this assay is KiSS-1 receptor (Homo sapiens) (UniProt Q969F8). The experiment in a line: Human kisspeptin (KISS1R) small molecule agonists, calcium flux assay in KISS1R-HEK293 cells (AID 1920064). To be noted: KISS1R-HEK293, calcium flux fluorescence, agonist; series mostly up to 76.8 µM. An excerpt:
National Center for Advancing Translational Sciences [NCATS]
Division of Preclinical Innovation [DPI]
U.S. Environmental Protection Agency [EPA]
National Institutes of Environmental Health Sciences [NIEHS]
National Toxicology Program [NTP]
U.S. Food and Drug Administration [FDA]
Kisspeptin and its receptor KISS1R play key roles in mammalian reproduction due to their involvement in the onset of puberty and control of the hypothalamic-pituitary-gonadal axis such as regulates GnRH release from the hypothalamus. The kisspeptin/KISS1R system also plays a direct role in peripheral organs (including the ovary, testis, uterus, and placenta) and is implicated in reproductive diseases such as miscarriage and polycystic ovary syndrome (PCOS). Abnormal KISS1R activity is associated with abnormal puberty, infertility, endometriosis, and hormone-dependent tumors. The KISS1 receptor (KISS1R, also called GPR54), a G-protein-coupled receptor (GPCR), acts (through phospholipase C) to increase intracellular inositol trisphosphate and then release intracellular calcium stores. Cell-based KISS1R-HEK293 assay is using HEK293 cells that have been genetically engineered to express the human KISS1R, which activity can be measured by calcium signaling. A compound/drug can activate (agonist) KISS1R that can be monitored by levels of intracellular calcium.
KISS1R-HEK293 cells developed by Codex Corp contain human KISS1R gene, which was stably integrated into HEK 293 cells. The compound activation can be detected by fluorescence intensity via calcium flux assay. This cell line has been used to screen the Tox21 10K compound library to identify agonists of KISS1R.
KISS1R-Hek293 cells were dispensed at 1500 cells/4uL/well in 1536-well black wall/clear bottom plates using a multidrop dispenser. After the assay plates were incubated at a 37 C/5% CO2 incubator for 18 hours, 4 microL of Calcium Dye Solution was added to each well. The plates were incubated at 37 C for 1 hour. And then 23 nL of compounds dissolved in DMSO, positive controls, or DMSO only was transferred to the assay plate by a pin tool station. The fluorescence intensity in the plates was measured using FDSS 7000EX kinetic plate reader with a filter set of Ex/Em=480/540 for 3 min at 1 sec intervals. Each test compound was measured at 15 concentrations and in triplicates.
As for `CN(C)C(=O)Nc1cccc(C(F)(F)F)c1`, the Potency result is “inactive”. With `O=[N+]([O-])c1ccc(Cl)c([N+](=O)[O-])c1`, the Potency result is “inactive”. Take `CC1CN1` (stereo not given): the Potency result is “inactive”. As for `O=[N+]([O-])c1ccc(CBr)cc1`, the Potency entry was “inactive”. Take `CC(c1ccc(O)cc1)c1ccc(O)cc1`: the Potency result is “inactive”. Regarding `CCN(CC)C1CCCCC1`, the Potency result was “inactive”.

For `CNC(=O)O/N=C/C(C)(C)S(C)=O` (stereo not given), the Potency result was “inactive”. Regarding `CC(C)OC(=S)S`, the Potency entry was “inactive”. As to `COc1ccc2c3c1O[C@H]1[C@H](O)CC[C@H]4[C@@H](C2)N(C)CC[C@@]341`, the Potency result was “inactive”. Take `CN1CSC(=S)N(C)C1`: the Potency result is “inactive”. Still for that read-out and setting: in the case of `CC(C)(O)C#N` it was “inactive”. `CCCCCc1cc(O)cc(O)c1`: the Potency entry is “inactive”. With `CC(=O)C(Cl)Cl`, the Potency result is “inactive”. Take `CCCN(CCOc1c(Cl)cc(Cl)cc1Cl)C(=O)n1ccnc1`: the Potency entry is “inactive”. `CCC(C)(C)c1ccc(O)cc1`: the Potency entry was “inactive”. On the same count and under the same terms, in the case of `CCc1cccc(C)c1N(C(=O)CCl)C(C)COC` (stereo not given) it was “inactive”; in that of `CCC(=O)O[C@@H]1C=C2CCC3C(CCC4(C)C3CC[C@@H]4OC(=O)CC)C2CC1` (stereo not given in full), “inactive”; in that of `O=[N+]([O-])c1cc(Cl)c(Cl)c(Cl)c1`, “inactive”. For `CC(O)CN(CC(C)O)CC(C)O` (stereo not given), the Potency entry is “inactive”. Same read-out and setting: in the case of `CCCOC(=O)c1ccccc1C(=O)OCCC` it was “inactive”. The same measure, in the same setting: in the case of `CCCCCCCCCc1ccc(O)cc1` it was “inactive”; in that of `Cn1cc(-c2ccccc2)c(=O)c(-c2cccc(C(F)(F)F)c2)c1`, “inactive”.

For `CO[C@@H]1[C@H](OC(=O)NC(=O)CCl)CC[C@]2(CO2)[C@H]1[C@@]1(C)O[C@@H]1CC=C(C)C`, the activation was 0.453% [at 15.8 µM] (inactive). As for `CCCCCCCCCCn1cc[n+](C)c1`, the Potency result is “inactive”.

For `Cc1ccccc1[N+](=O)[O-]`, the Potency entry is “inactive”. The same measure, in the same setting: in the case of `CNC(=O)O/N=C/C(C)(C)SC` it was “inactive”; in that of `CCCSC(=O)Cl`, “inactive”; in that of `O=C(O)COc1cc(Cl)c(Cl)cc1Cl`, “inactive”.

Consider `CCCCCCCCCCOC(=O)c1ccccc1C(=O)OCCCCCCCCCC`, for which the Potency entry is “inactive”. The same measure, in the same setting: in the case of `CCC[N+]1(C)CCCC1` it was “inactive”; in that of `Nc1ccc([N+](=O)[O-])cc1N`, “inactive”. Same read-out and setting: in the case of `CCN(CC)C(=O)SCc1ccc(Cl)cc1` it was “inactive”; in that of `CCOS(=O)(=O)OCC`, “inactive”; in that of `Nc1c(Cl)c(Cl)nc(C(=O)O)c1Cl`, “inactive”. As for `O=C1c2ccccc2C(=O)N1SC(Cl)(Cl)Cl`, the Potency result was “inactive”. On to `O=C(O)C(Cl)(Cl)Br`, for which the Potency entry is “inactive”. For `N#CCBr`, the Potency result is “inactive”.

In the case of `CCC(=O)C(CC(C)N(C)C)(c1ccccc1)c1ccccc1` (stereo not given), the Potency result is “inactive”. As to `CCCCOC(=O)CCC(=O)OCCCC`, the Potency result is “inactive”.

For the compound `[O]=[Cr](=[O])([OH])[O][Cr](=[O])(=[O])[OH]`, the Potency result is “inactive”.
